Assay outcomes as filed in PubChem BioAssay.
Only some compounds are listed: those with a hit (about 2.2% of all), similar ones and a draw of the others.
NPR2 activator – GC-B (human) receptor activation; P20594; HEK293-GC-B cells, CNP EC30, cGMP TR-FRET; 0% at EC30 CNP, 100% saturating CNP; activation, % at 10 µM; 370,000 compounds, 0.11% hits; AID 1920062;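 active = activation at 10 µM reaching about 35% in either raw or pattern-adjusted values, limit read from the data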
NPR1 activator – GC-A (human) enzyme activation | P16066 | HEK293 GC-A cells, cGMP TR-FRET, EC30 ANP; 0% at EC30 ANP, 100% saturating ANP | activation, % at 10 µM | 370,000 compounds, 0.14% hits | AID 1671463; in the data active = activation above about 40%
Target sequence (P16066 whole entry, looked up): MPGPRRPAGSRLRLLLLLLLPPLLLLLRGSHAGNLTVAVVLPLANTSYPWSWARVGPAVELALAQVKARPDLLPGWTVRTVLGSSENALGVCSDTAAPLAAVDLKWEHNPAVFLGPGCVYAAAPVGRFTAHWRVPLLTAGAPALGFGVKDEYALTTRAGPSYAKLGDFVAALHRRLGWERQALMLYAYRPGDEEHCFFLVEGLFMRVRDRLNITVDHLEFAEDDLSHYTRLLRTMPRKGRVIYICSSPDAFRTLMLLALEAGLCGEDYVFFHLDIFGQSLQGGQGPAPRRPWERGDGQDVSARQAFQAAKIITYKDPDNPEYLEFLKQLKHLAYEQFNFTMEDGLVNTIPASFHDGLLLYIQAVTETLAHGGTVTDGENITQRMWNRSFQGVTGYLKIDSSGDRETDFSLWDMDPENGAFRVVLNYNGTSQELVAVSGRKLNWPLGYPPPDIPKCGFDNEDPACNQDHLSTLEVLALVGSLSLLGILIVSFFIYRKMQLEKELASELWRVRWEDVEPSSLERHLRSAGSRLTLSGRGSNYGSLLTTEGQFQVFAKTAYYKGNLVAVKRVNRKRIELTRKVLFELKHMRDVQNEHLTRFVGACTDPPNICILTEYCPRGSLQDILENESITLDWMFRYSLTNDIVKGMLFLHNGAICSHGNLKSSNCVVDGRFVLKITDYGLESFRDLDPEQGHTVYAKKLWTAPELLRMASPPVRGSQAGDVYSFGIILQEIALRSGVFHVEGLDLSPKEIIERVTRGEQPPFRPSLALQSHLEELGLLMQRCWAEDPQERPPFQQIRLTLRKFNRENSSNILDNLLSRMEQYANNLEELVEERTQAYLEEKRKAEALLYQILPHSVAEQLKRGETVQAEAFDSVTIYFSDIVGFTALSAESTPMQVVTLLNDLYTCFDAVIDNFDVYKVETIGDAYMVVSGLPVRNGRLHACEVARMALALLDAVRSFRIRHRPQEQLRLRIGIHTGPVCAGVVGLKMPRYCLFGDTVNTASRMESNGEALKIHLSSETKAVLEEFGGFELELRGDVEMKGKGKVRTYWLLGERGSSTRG
PLCg1 inh – PLC-gamma1 (human) inhibition, primary screen | purified PLC-gamma1, fluorogenic substrate, fluorescence | inhibition, % at 12.2 µM | 370,000 compounds, 0.84% hits | AID 720700; in the data active = inhibition above about 9.5%
PLCb3 inh – blocks human PLC-beta3 enzyme activity. Q01970. Purified PLC-beta3, fluorogenic substrate, fluorescence. inhibition, % at 12.2 µM. 370,000 compounds, 0.18% hits; in the data active = inhibition above about 11%
Rce1 inhib – inhibitors of yeast Ras-converting enzyme; AID 2563; calls only; 290,000 compounds, 0.27% hits; Q03530; yeast membranes, quenched prenylated peptide cleavage fluorescence;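 active = fall in fluorescence gain of 50% or more versus controls, with final raw signal at or below 3038400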
PfM18AAP inh-1 – PfM18AAP enzyme inhibition | recombinant PfM18AAP, H-Glu-NHMec fluorogenic cleavage | 290,000 compounds, 1.2% hits | inhibition, % at 7.35 µM;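 active = inhibition above the campaign mean inhibition over all tested compounds plus 3 SD, cut at about 28% in these data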
PfM18AAP inh-2 – confirmation of Plasmodium falciparum M18 aspartyl aminopeptidase inhibitors; inhibition, % at 7.35 µM; recombinant PfM18AAP, H-Glu-NHMec fluorogenic cleavage; shares compounds with PfM18AAP inh-1; 2,400 compounds, 28% hits;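 active = mean inhibition over replicate wells above the hit cutoff set for the earlier primary screen, cut at about 29% in these data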
CTSL1 counter – counter-screen for PFM18AAP inhibitors: confirmation of human cathepsin L inhibitors; shares compounds with PfM18AAP inh-1; AID 2178; inhibition, % at 5.96 µM; 2,400 tested, under 10 active; purified cathepsin L1, Z-Leu-Arg-MCA fluorescence;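 active = average inhibition across replicates above the hit cutoff set in the earlier primary screen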
Large screens that a line does not name were inactive (follow-up assays come after a bar, where shown).

CC1(C)OC(C)(C)/C(=C/Nc2ccc(O)cc2)C1=O	PfM18AAP inh-1 43 | PfM18AAP inh-2 inactive | CTSL1 counter inactive
CC(C)c1nnc(NC(=O)CSc2nnc(-c3ccco3)o2)s1	none
CCOC(=O)c1c(NC(=O)c2ccoc2C)sc(C)c1C	none
O=C(CCC(=O)OCC(=O)c1ccc([N+](=O)[O-])cc1)Nc1ccccc1Cl	PfM18AAP inh-1 40.0 (no result: NPR2 activator, NPR1 activator, PLCg1 inh, PLCb3 inh) | PfM18AAP inh-2 inactive | CTSL1 counter inactive
CC(C)CNC(=O)C1CSCCS(=O)(=O)N1Cc1ccccc1 (stereo not drawn)	none (no result: Rce1 inhib, PfM18AAP inh-1)
OCC(O)/C=N/Nc1nc2ccccc2s1 (stereo not drawn)	PfM18AAP inh-1 33 | PfM18AAP inh-2 inactive | CTSL1 counter inactive
CC(C)(C)c1cc(CCC(=O)NCCc2ccccn2)cc(C(C)(C)C)c1O	none
COC(=O)[C@]12C[C@H](CC(=O)NCCC(C)C)C(=O)N(Cc3ccco3)C1=C[C@H](C(C)C)O[C@@H]2C1CC1	none (no result: Rce1 inhib, PfM18AAP inh-1)
O=C(Nc1ccc(F)cc1)OCc1cn(Cc2cc(F)cc(F)c2)nn1	none (no result: Rce1 inhib, PfM18AAP inh-1)
O=C(c1ccccc1)c1ccc(OCC(O)CNCc2ccc(F)cc2)cc1 (stereo not drawn)	none
CC1(C)CC(=O)c2c(oc3cc(O)c(O)cc23)C1	PfM18AAP inh-1 83 | PfM18AAP inh-2 73 | CTSL1 counter inactive
O=C(CSc1ncn[nH]1)CSc1ncn[nH]1	PfM18AAP inh-1 48 | PfM18AAP inh-2 inactive | CTSL1 counter inactive
COC(=O)[C@]12C[C@H](CC(=O)NCCc3ccccc3OC)C(=O)N(Cc3ccc4c(c3)OCO4)C1=C[C@H](C(C)(C)C)O[C@@H]2C	none (no result: Rce1 inhib, PfM18AAP inh-1)
Cc1cc(C)c2nc(NNC(=O)c3ccc(S(=O)(=O)N4CCCC(C)C4)cc3)sc2c1 (stereo not drawn)	PfM18AAP inh-1 39 | PfM18AAP inh-2 inactive | CTSL1 counter inactive
Cc1ccc(NC(=O)c2ccc(-n3cccn3)c([N+](=O)[O-])c2)cc1	none
C/C(=N\Nc1ccc2nncn2n1)c1ccc(Br)s1	PfM18AAP inh-1 50 | PfM18AAP inh-2 inactive | CTSL1 counter inactive
CC1(C)Cc2c(C#N)c(SCC(=O)c3ccccc3)nc(N3CCOCC3)c2CO1	none
Cc1sc(NC(=O)Nc2ccccc2)c(C(N)=O)c1C	PfM18AAP inh-1 37 | PfM18AAP inh-2 inactive | CTSL1 counter inactive
Cc1ccc(S(=O)(=O)NCCCc2ccc3c(c2)[C@]2(CCC[C@@H](OCc4ccccc4)[C@@H]2NC(=O)CCc2ccccc2)C(=O)N3Cc2ccccc2)cc1	none (no result: Rce1 inhib, PfM18AAP inh-1)
Cc1ccccc1N1CCN(Cc2cc3c(cc2[N+](=O)[O-])OCO3)CC1	PfM18AAP inh-1 35 | PfM18AAP inh-2 inactive | CTSL1 counter inactive
COc1ccc(/C(C)=N/Nc2nc(C)cc(-c3ccccc3)n2)cc1	none (no result: PfM18AAP inh-1)
CCOC(=O)C1=NOC(C(=O)Nc2cc(C)cc(C)c2)(C(=O)C2CC2)C1 (stereo not drawn)	none (no result: Rce1 inhib, PfM18AAP inh-1)
O=C(NCCO)C1(C(=O)C2CC2)CC(c2ccccn2)=NO1 (stereo not drawn)	none (no result: Rce1 inhib, PfM18AAP inh-1)
C[C@H]1Cn2nnc(-c3ccccc3)c2Cn2c3ccccc3c(=O)n21	none (no result: Rce1 inhib, PfM18AAP inh-1)
O=C(Oc1ccc(Br)cc1C(=S)N1CCOCC1)c1ccc(F)cc1	PfM18AAP inh-1 32 (no result: NPR2 activator, NPR1 activator, PLCg1 inh, PLCb3 inh) | PfM18AAP inh-2 inactive | CTSL1 counter inactive
CCOC(=O)c1ccc(CC(=O)c2ccc(O)c(O)c2O)o1	PfM18AAP inh-1 48 | PfM18AAP inh-2 inactive | CTSL1 counter inactive
O=C(Nn1cnnc1)c1ccc(F)c(S(=O)(=O)N2CCCCC2)c1	PfM18AAP inh-1 47.5 | PfM18AAP inh-2 53.4 | CTSL1 counter inactive
COCCN1C(=O)C2=C(C1=O)C1N(C)c3ccccc3[C@@]13C[C@@H](CO)N(C(C)=O)C3=N2 (stereo partly drawn)	none (no result: Rce1 inhib, PfM18AAP inh-1)
O=C(OCCN1CCCC12CCC(c1ccccc1)CC2)c1ccccc1 (stereo not drawn)	none (no result: Rce1 inhib, PfM18AAP inh-1)
COc1nc(OC)nc(N2CCC(C(=O)N(C)Cc3ccccc3F)CC2)n1	none (no result: Rce1 inhib, PfM18AAP inh-1)
O=C(CNS(=O)(=O)c1cccc2ccccc12)N1CCN(c2ncccn2)CC1	none (no result: Rce1 inhib, PfM18AAP inh-1)
COc1ccc(C(=O)n2cc(C(=O)c3cc(C)ccc3O)cn2)cc1OC	none
O=C1CSC(=S)N1N=Cc1ccccc1O	none (no result: Rce1 inhib, PfM18AAP inh-1)
NS(=O)(=O)c1ccc(NC(=S)NC2CCCC2)cc1	PfM18AAP inh-1 46 | PfM18AAP inh-2 inactive | CTSL1 counter inactive
O=C(NNC(=S)Nc1ccc(Cl)cc1)c1cccs1	none
O=C(/C(=N/N=C/c1ccc(O)c(O)c1)c1ccccc1)c1ccccc1	PfM18AAP inh-1 48 | PfM18AAP inh-2 30 | CTSL1 counter inactive
CCNC(=S)NNc1nc(N2CCCCC2)nc(N2CCOCC2)n1	PfM18AAP inh-1 44 | PfM18AAP inh-2 inactive | CTSL1 counter inactive
Oc1ccccc1N=Cc1c(O)ccc2oc3c(c12)CCCC3	PfM18AAP inh-1 39 | PfM18AAP inh-2 inactive | CTSL1 counter inactive
Cc1ccc(C2CC(=O)N3CN(c4ccc(Br)cc4)CSC3=C2C#N)o1 (stereo not drawn)	PfM18AAP inh-1 37.2 | PfM18AAP inh-2 inactive | CTSL1 counter inactive
CN1CCCN(S(=O)(=O)c2ccc3c(c2)n(C)c(=O)c(=O)n3C)CC1	none (no result: Rce1 inhib, PfM18AAP inh-1)
CCN(CC)c1ccc2nc3c4ccccc4c(=O)cc-3oc2c1	PfM18AAP inh-1 38.4 | PfM18AAP inh-2 inactive | CTSL1 counter inactive
O=C(NNc1ccc(Cl)cc1)c1cccs1	PfM18AAP inh-1 44 | PfM18AAP inh-2 inactive | CTSL1 counter inactive
O=C1c2ccccc2C(=O)N1/N=C/c1ccc(O)c(O)c1O	PfM18AAP inh-1 66 (no result: NPR2 activator, NPR1 activator, PLCg1 inh, PLCb3 inh) | PfM18AAP inh-2 40 | CTSL1 counter inactive
Cc1sc(NC(=O)C2CCCCC2C(=O)O)c(C(N)=O)c1C (stereo not drawn)	PfM18AAP inh-1 35.6 | PfM18AAP inh-2 inactive | CTSL1 counter inactive
COC(=O)c1cc(C(=O)Nn2cnnc2)cc([N+](=O)[O-])c1	PfM18AAP inh-1 63 | PfM18AAP inh-2 73 | CTSL1 counter inactive
COc1cccc(-c2ncc3ccccn23)c1	none
CCCCNC(=O)C[C@H]1C[C@@]2(C(=O)OC)C(=C[C@H](C(C)(C)C)O[C@@H]2C)N(Cc2ccco2)C1=O	none (no result: Rce1 inhib, PfM18AAP inh-1)
Oc1ccc(-c2csc(-c3ccccc3)n2)cc1O	PfM18AAP inh-1 55.2 (no result: NPR2 activator, NPR1 activator) | PfM18AAP inh-2 59.7 | CTSL1 counter inactive
O=C1N2Cc3ccccc3C2CS(=O)(=O)N1CCc1ccccc1 (stereo not drawn)	none (no result: Rce1 inhib, PfM18AAP inh-1)
O=C1Nc2ccccc2/C1=N\N=C\c1ccc(O)c(O)c1	PfM18AAP inh-1 48 | PfM18AAP inh-2 47 | CTSL1 counter inactive
Cc1nc(-c2ccc(O)c(O)c2)cs1	PfM18AAP inh-1 94.0 | PfM18AAP inh-2 86.8 | CTSL1 counter inactive
